Rows were chosen to be rich in hits. Some 11% of all compounds tested hit in one or more screens of this group.
FLuc inh – Firefly luciferase inhibition profiling of diverse chemical library using quantitative high-throughput screening | purified P. pyralis luciferase, luminescence, biochemical | Potency, µM (top dose mostly 115 µM), most hits filed as inhibitors | 76,000 compounds, 2.5% hits | AID 1347043, 2019 | Luciferin 4-monooxygenase (Photinus pyralis), P08659; active = well fitted curve in the direction sought with a large enough effect; inconclusive = small, poorly fitted or top-dose-only effect, or another doubt; inactive = no such curve, though single readings can be large; an effect the other way counts as inactive or inconclusive; note: % is set by controls: 0 for no effect and ±100 for the full control effect; nearly all actives have a fitted effect of over 65% in size
Target sequence (P08659 whole entry, looked up): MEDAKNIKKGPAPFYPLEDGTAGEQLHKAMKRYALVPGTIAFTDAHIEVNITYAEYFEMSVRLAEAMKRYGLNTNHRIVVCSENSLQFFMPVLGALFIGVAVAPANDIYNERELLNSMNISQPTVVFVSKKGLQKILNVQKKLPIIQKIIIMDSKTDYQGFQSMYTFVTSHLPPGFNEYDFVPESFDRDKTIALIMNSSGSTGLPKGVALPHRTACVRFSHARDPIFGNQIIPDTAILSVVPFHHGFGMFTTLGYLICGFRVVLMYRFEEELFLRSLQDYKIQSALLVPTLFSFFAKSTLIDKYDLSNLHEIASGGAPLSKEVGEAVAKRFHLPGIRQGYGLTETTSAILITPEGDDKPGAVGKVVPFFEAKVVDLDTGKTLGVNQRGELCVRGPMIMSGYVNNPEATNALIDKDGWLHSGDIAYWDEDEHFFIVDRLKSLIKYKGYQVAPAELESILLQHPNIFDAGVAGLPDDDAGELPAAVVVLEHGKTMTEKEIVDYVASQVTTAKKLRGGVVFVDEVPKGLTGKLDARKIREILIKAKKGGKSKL
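Cell-free enzyme assay, 10nM P. pyralis luciferase, luciferin and ATP each at 10uM. Inhibition profiled over a 6-point titration, read as luminescence.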
NPR1 antag – Natriuretic polypeptide receptor (hNpr1) antagonism - Primary qHTS; Atrial natriuretic peptide receptor 1 (Homo sapiens), P16066; Potency, µM (titrated, usually from 46.3 µM), without a hit: at the highest dose activity change, negative = inhibition, hits mostly inhibitors; HEK293 hNpr1 GloSensor cGMP, ANP-stimulated luminescence; 76,000 compounds, 1.6% hits; AID 1347048, 2019; note: % is set by controls: 0 for no effect and ±100 for the full control effect; nearly all actives have a fitted effect of over 60% in size
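HEK293 cells stably expressing human Npr1 and cGMP GloSensor pGS-40F, loaded 2 h with 2% GloSensor reagent, given compound 30 min at room temperature. Luminescence read before and 20 min after 0.1 nM hNppA.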
HEK cytotox – Cytotoxic Profiling in HEK 293 Cell Line of Diverse Libraries Using Quantitative High-Throughput Screening; HEK 293 viability, ATP luminescence (CellTiter-Glo), 48-72 h; Potency, µM (series often up to 115 µM), for the others: at the highest dose activity change, negative = cytotoxicity, usual class: inhibitors; 94,000 compounds, 6.6% hits; AID 1345083, 2018; active = well fitted curve in the direction sought with a large enough effect; inconclusive = small, poorly fitted or top-dose-only effect, or another doubt; inactive = no such curve, though single readings can be large; an effect the other way counts as inactive or inconclusive; note: % is set by controls: 0 for no effect and ±100 for the full control effect; nearly all actives have a fitted effect of over 60% in size
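Cells seeded first (HEK 293, 250 cells/well), then compound added by pintool. Incubation ran 48 or 72 hr at 37 degree Celsius. CellTiter-Glo was added and luminescence imaged after 10 min at room temperature.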
3T3 cytotox – Cytotoxic Profiling in NIH 3T3 Cell Line of Diverse Libraries Using Quantitative High-Throughput Screening; NIH 3T3 viability, CellTiter-Glo ATP luminescence, 48-72 h; Potency, µM (series often up to 96.7 µM), without a hit: at the highest dose activity change, negative = cytotoxicity, actives largely listed as inhibitors; 94,000 compounds, 4.3% hits; AID 1345082, 2018; active = well fitted curve in the direction sought with a large enough effect; inconclusive = small, poorly fitted or top-dose-only effect, or another doubt; inactive = no such curve, though single readings can be large; an effect the other way counts as inactive or inconclusive; note: % is set by controls: 0 for no effect and ±100 for the full control effect; nearly all actives have a fitted effect of over 55% in size
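Cytotoxicity is measured as loss of cellular ATP: NIH 3T3 cells (400/well) are exposed to compound for 48 or 72 hr at 37 °C, then CellTiter-Glo luminescence is imaged after 10 min at room temperature.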
NPR1 antag cnf – Natriuretic polypeptide receptor (hNpr1) antagonism - Confirmation; shares compounds with NPR1 antag; HEK293 hNpr1 cGMP GloSensor luminescence, ANP-stimulated; Potency, µM (highest dose often 57.6 µM), without a hit: at the highest dose activity change, negative = inhibition, usual class: inhibitors; 1,400 compounds, 76% hits; note: nearly all actives have a fitted effect of over 70% in size
NPR2 antag – Natriuretic polypeptide receptor (hNpr2) antagonism - Subtype selectivity assay | shares compounds with NPR1 antag | HEK293 hNpr2 GloSensor cGMP luminescence, CNP-stimulated | Potency, µM (top dose mostly 57.6 µM), for the others: top-dose activity change, negative = inhibition, hits mostly inhibitors | 1,400 compounds, 67% hits; note: nearly all actives have a fitted effect of over 70% in size
FLuc inh counter – Natriuretic polypeptide receptor (hNpr1) antagonism - Confirmation firefly luciferase (FLuc) inhibition counterscreen; shares compounds with NPR1 antag; purified FLuc enzyme, luminescence, Km substrate; Potency, µM (doses to about 57.6 µM), for inactives: at the highest dose activity change, negative = inhibition, most hits filed as inhibitors; 1,400 compounds, 0.7% hits; active = well fitted curve in the direction sought with a large enough effect; inconclusive = small, poorly fitted or top-dose-only effect, or another doubt; inactive = no such curve, though single readings can be large; an effect the other way counts as inactive or inconclusive; note: 0% is about no effect
GloSensor ctrl – Natriuretic polypeptide receptor (hNpr1) antagonism - Counterscreen GloSensor control cell line; shares compounds with NPR1 antag; HEK293 GloSensor cGMP, SNP-stimulated, luminescence; Potency, µM (highest dose often 57.6 µM), for inactives: top-dose activity change, negative = inhibition, most hits filed as inhibitors; 1,400 compounds, 69% hits; note: % is set by controls: 0 for no effect and ±100 for the full control effect; nearly all actives have a fitted effect of over 70% in size
Numbers without * were called inactive; i = inactive; ? = inconclusive; / = not tested or not shown; [ ] = dose if it differs, or a comment. Unless noted, calls come from the whole dose curve. Potency is the fitted concentration of half-maximal effect.

SMILES	FLuc inh	NPR1 antag	HEK cytotox	3T3 cytotox	NPR1 antag cnf	NPR2 antag	FLuc inh counter	GloSensor ctrl
N#Cc1ccc(C(=O)Nc2ccc([C@@H](O)[C@H]3COCC(=O)N3Cc3ccc(F)cc3)cc2)cc1	i	0%	?	-29%	/	/	/	/
Cc1cc(NC(=O)Cn2cccc2-c2nc(-c3ccc4c(c3)OCO4)no2)n[nH]1	i	-2%	?	-19%	/	/	/	/
CCCN1CCC(N2CCC3(CC2)CC2C(=O)N(CC)C(=O)N2C3)CC1 (stereo not drawn)	/	/	-5%	3%	/	/	/	/
COc1cc(OC)c(OC)cc1CN1CCc2nc(N(C)C)[nH]c(=O)c2CC1	i	2%	6%	0%	/	/	/	/
Cc1ccc(C2Cn3nnc(C(=O)N4CCN(C(=O)c5cc(Cl)ccc5F)CC4)c3CO2)cc1 (stereo not drawn)	i	?	?	?	15µM*	19µM*	-2%	17µM*
COc1ccc(CN2C(=O)[C@@H]3C[C@@H](CN3Cc3cccs3)Oc3ccccc32)cc1	i	?	79µM*	?	?	?	-20%[86.2 µM]	0%[86.2 µM]
CC(C)N1CCC2(CC1)CN(C(=O)c1cnccn1)Cc1ccccc1O2	/	/	i	-20%	/	/	/	/
CC(C)(C)C(=O)NC[C@H]1O[C@H](Cc2cc(-c3ccc(F)cc3)on2)CC[C@@H]1O	i	?	?	-11%[174 µM]	?	?	20µM*	?
CN(C)C(=O)NC1CCCN(Cc2ccc(-c3cncnc3)cc2)C1 (stereo not drawn)	/	/	?	-19%[138 µM]	/	/	/	/
Cc1ccc(C2Cn3nnc(-c4noc(-c5ccoc5)n4)c3CO2)cc1 (stereo not drawn)	i	?	14%	i	?	?	0%	-3%
COc1ccc(CNC(=O)N2CCC(Oc3ccc(-c4noc(C5CC5)n4)cc3)C2)cc1 (stereo not drawn)	i	18µM*	?	?	?	?	?	?
COc1ccc(C(=O)Nc2nc3c(s2)C[C@@H]2[C@](C)(CO)[C@H](O)CC[C@@]2(C)[C@@H]3CC(=O)N2CCOCC2)cc1	i	-5%	-14%	-14%	/	/	/	/
COCCc1noc(C2CN(C(=O)CCC3CCCC3)C2)n1	/	/	-6%	?	/	/	/	/
CC(C)c1nc(-c2ccc(OC3CCN(C(=O)c4cc(F)ccc4F)C3)cc2)no1 (stereo not drawn)	i	11µM*	20µM*	?	11µM*	14µM*	1%	11µM*
CC1=NS(=O)(=O)N(C)C=C1C(=O)OCc1nc(C2CCCCC2)no1	i	13µM*	-25%	?	22µM*	?	-8%	17µM*
COc1ncccc1-c1cc2c(ccn2Cc2ccncc2)c(N2CCOCC2)n1	i	-9%[70.6 µM]	-30%[172 µM]	?	/	/	/	/
COc1c[nH]c(CN2CCCC(Nc3ccc(C(C)C)cc3)C2)cc1=O (stereo not drawn)	i	?	?	?	22µM*	19µM*	-1%	22µM*
CC(C)c1ccc(CC(=O)N2CCCc3ncc(C(=O)Nc4cccnc4)cc32)cc1	i	1.4µM*	8.9µM*	2.8µM*	3.5µM*	6.3µM*	-10%[86.2 µM]	5µM*
Cc1ccc2[nH]nc(C(=O)N3CCCC(N(C)CCc4ccccc4)C3)c2c1 (stereo not drawn)	i	1%	?	-20%	/	/	/	/
CC(=O)N1CCN(c2nc3c(s2)CC(C(=O)Nc2cc(F)cc(F)c2)CC3)CC1 (stereo not drawn)	i	10µM*	10µM*	?	17µM*	19µM*	44%	11µM*
O=C(Nc1cccc(F)c1)C1CCN(C(=O)c2ncn3c2COC(c2ccc(F)cc2)C3)CC1 (stereo not drawn)	i	?	?	-7%	?	-14%	-22%	?
O=c1cc(N2CCOCC2)oc2c(-c3cccc(F)c3)nccc12	i	4%[70.6 µM]	?	?	/	/	/	/
COc1ccccc1C(=O)N1CCC(C(=O)N2CCC(N3CCOCC3=O)CC2)CC1	/	/	i	-8%	/	/	/	/
O=C(NCc1ccccc1)N[C@H]1CO[C@H]2[C@@H]1OC[C@@H]2n1nnnc1Oc1ccc(-n2ccnc2)cc1	i	0%	0%	-2%	/	/	/	/
CCNC(=O)N(C1CC1)C1CCOC2(CCN(C(=O)c3ccc(OC)nc3)CC2)C1 (stereo not drawn)	/	/	-4%	?	/	/	/	/
SMILES	FLuc inh	NPR1 antag	HEK cytotox	3T3 cytotox	NPR1 antag cnf	NPR2 antag	FLuc inh counter	GloSensor ctrl
OC1(c2csc(CN3CCc4ccccc4C3)n2)CCN(CC2CCCCC2)CC1	i	6%[70.6 µM]	?	?	/	/	/	/
COc1ccc(C(=O)NCCn2cccc2-c2nc(-c3ccccc3)no2)cc1F	i	-16%	-2%	-20%	/	/	/	/
O=C1CC2(CCN(C(=O)C3CCCN(C(=O)Cc4ccccn4)C3)CC2)Oc2ccccc2N1 (stereo not drawn)	/	/	1%	-14%	/	/	/	/
COc1ccc(Nc2ccnc(N3CCCC(C(=O)N4CCN(C(C)=O)CC4)C3)n2)cc1 (stereo not drawn)	/	/	-14%	?	/	/	/	/
Cc1nc(C2CC23CCN(S(=O)(=O)c2cccc(F)c2)CC3)no1 (stereo not drawn)	/	/	-7%	-33%	/	/	/	/
CCc1noc(-c2cn(C3CCN(C(=O)c4ccc(C(C)(C)C)cc4)C3)nn2)n1 (stereo not drawn)	i	16µM*	?	?	24µM*	?	-6%	27µM*
COCC1(O)CCOC2(CCN(C(=O)c3cccs3)CC2)C1 (stereo not drawn)	/	/	-8%	-13%	/	/	/	/
COc1ccc(-c2noc(CC3CCN(C(=O)c4ccc(OC)cc4OC)CC3)n2)cc1	i	2.8µM*	?	?	3.1µM*	4.8µM*	-2%	3.1µM*

Compound activity deposited in PubChem by National Center for Advancing Translational Sciences (NCATS).
